High-throughput results from PubChem.
A selection: hits, their analogues and other compounds. The true share with any hit is near 5.3%.
TDP1 inh = qHTS Assay for Inhibitors of Tyrosyl-DNA Phosphodiesterase (TDP1); Tyrosyl-DNA phosphodiesterase 1 (Homo sapiens), Q9NUW8; recombinant TDP1, AlphaScreen DNA substrate cleavage; Potency, µM (titrated, usually from 130 µM), hits mostly inhibitors; 350,000 tested, 0.28% active; AID 485290, 2010; note: nearly all actives have a fitted effect of over 40% in size
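Compounds were preincubated with Tdp1 (1 nM final) for 15 min at room temperature before substrate (15 nM final) started a 5 min reaction; beads (10 ug/ml final) were then added for 10 min before AlphaScreen detection.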
JMJD2A Tudor inh = qHTS Assay for Inhibitors of JMJD2A-Tudor Domain | Potency, µM (highest dose often 114 µM), actives largely listed as inhibitors | AID 504339, 2011 | AlphaScreen JMJD2A-Tudor / H3K4me3 peptide binding | 390,000 tested, 4.4% active; note: nearly all actives have a fitted effect of over 50% in size
BAZ2B block = qHTS Assay for Inhibitors of BAZ2B; Bromodomain adjacent to zinc finger domain protein 2B (Homo sapiens), Q9UIF8; AlphaScreen BAZ2B-H3K14Ac peptide displacement; Potency, µM (doses to about 114 µM), actives largely listed as inhibitors; 360,000 tested, 4.4% active; note: nearly all actives have a fitted effect of over 60% in size
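Multi-concentration screen (max 110 uM) measuring displacement of acetylated histone H3 peptide from BAZ2B by AlphaScreen, using 50 nM protein, 50 nM peptide and 10 ug/mL streptavidin donor plus Ni-chelate acceptor beads.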
Six1-Eya2 blk = qHTS Assay for Inhibitors of the Six1/Eya2 Interaction; AID 651725, 2012; Homeobox protein SIX1 (Homo sapiens) + Protein phosphatase EYA2 (Homo sapiens), …; AlphaScreen GST-Six1/His-Eya2 binding, biochemical; active compounds read low; activity change, % (test concentration not listed); 360,000 tested, 0.56% active; in the data active = activity change below about -65%; inconclusive = mostly about -30% to -63%
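Compounds are tested against tagged Six1 and Eya2 proteins bridged by glutathione donor and nickel acceptor beads; after a one-hour incubation at 37 °C without light, AlphaScreen emission is recorded.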
HP1b binding inh = HTS for Inhibitors of HP1-beta Chromodomain Interactions with Methylated Histone Tails. Chromobox protein homolog 1 (Homo sapiens), P83916. AlphaScreen HP1-beta / biotin-H3K9me3 peptide binding. Potency, µM (highest dose often 114 µM), actives largely listed as inhibitors. 390,000 tested, 0.56% active. AID 540317, 2011; note: nearly all actives have a fitted effect of over 70% in size
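Compound inhibition of the preformed complex between 50 nM HP1-beta and 50 nM biotinylated H3K9me3 peptide was read by AlphaScreen. Buffer was PBS pH 7.4 with 0.01% Tween-20. Incubations ran 30 min at room temperature, with 10 ug/mL donor/acceptor beads.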
CtBP-E1A blk = qHTS Assay for Inhibitors of the CtBP/E1A Interaction. AID 651724, 2012. AlphaScreen GST-E1A/His-CtBP binding, 1536-well; active compounds read low. activity change, % (no concentration beside the values). CtBP / adenovirus E1A interaction (AlphaScreen). 340,000 tested, 0.49% active; in the data active = activity change below about -65%; inconclusive = mostly about -30% to -63%
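GST-E1A and His-tagged CtBP (125 nM each as 5X stock) were preincubated with pin-transferred compound for 2 h at 37 °C in the dark, then glutathione donor and nickel acceptor beads were added for 1 h before AlphaScreen reading.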
Hits are given with their value; - = inactive; ? = inconclusive; . = not tested or not shown. Unless noted, calls come from the whole dose curve; as a rule, active = well fitted inhibition curve with a large enough effect; inconclusive = small, poorly fitted or top-dose-only effect; inactive = no such curve, though single readings can be large or run the other way.

SMILES | TDP1 inh | JMJD2A Tudor inh | BAZ2B block | Six1-Eya2 blk | HP1b binding inh | CtBP-E1A blk
COc1cc(C(=O)NCc2nnc(SCC(=O)Nc3cc(C)on3)o2)cc(OC)c1OC | - | - | . | - | - | -
COc1ccc2c(c1)C(=O)[C@@H](O)[C@H](c1ccc(OC)c(Br)c1)O2 | - | - | 89µM | - | - | -
Cc1cc2c(ncn2Cc2ccccc2)c(NS(C)(=O)=O)c1C | - | - | - | - | - | -
COc1ccc2nc3cccc(OC)c3nc2c1 | - | - | ? | - | - | -
O=C(NNS(=O)(=O)c1ccccc1)c1cccc(F)c1 | . | - | 56µM | - | - | .
COC(=O)C1(C)C=CC2(CCCCC2)N1C(=O)c1ccccc1 (stereo not drawn) | - | . | . | . | . | .
COc1cccc(CNC(=O)Cn2c(=O)cc(C(F)(F)F)c3c(C)nn(C)c32)c1OC | - | - | - | . | - | .
COc1cccc(OCC(=O)NCCS(=O)(=O)N2CCN(c3ccccc3F)CC2)c1 | - | - | - | . | - | .
Cc1cc(=O)n2nc(N3CCC(C(=O)NCCCOC(C)C)CC3)sc2n1 | - | - | - | . | - | .
Cc1ccc(CNC(=O)CNS(=O)(=O)c2cccs2)cc1 | - | - | - | . | - | .
CC1CCCN(c2nc3ccccc3nc2C(C#N)S(=O)(=O)c2ccccc2)C1 (stereo not drawn) | - | - | ? | - | - | -
O=c1cc(CCl)nc2sc3ccccc3n12 | 50.1µM | 50.1µM | 50.1µM | - | - | -
Cc1ccc(NC(=O)CCc2c(C)nc3ncnn3c2C)cc1Cl | - | - | - | . | - | .
O=C(C1CCCN(C2CC(=O)N(c3ccc(F)cc3)C2=O)C1)N1CCCC1 (stereo not drawn) | - | 31.6µM | - | - | - | -
CCS(=O)(=O)n1nc(-c2ccccc2)nc1SC | - | - | - | - | - | -
COc1ccc(C(=O)COC(=O)c2ccccc2NS(=O)(=O)c2ccc(O)c([N+](=O)[O-])c2)cc1 | - | ? | 56.2µM | - | - | -
Cc1ccccc1-n1c(-c2ccc(Cl)cc2)cnc1SCC(=O)NC1CCS(=O)(=O)C1 (stereo not drawn) | - | ? | 50.1µM | - | - | -
CC(=O)Nc1ccc(NC(=O)CSc2nc(N)c(NC(=O)c3ccco3)c(=O)[nH]2)cc1 | - | - | 50µM | - | - | -
CN(C)c1ccc(N=Nc2cccc(F)c2)cc1 | - | 8.91µM | 4.47µM | -78.2 | 6.31µM | -67.1
Nc1cc(S(=O)(=O)N2CCN(S(=O)(=O)c3ccc4c(c3)OCCO4)CC2)ccn1 | - | - | . | . | . | .
CC1=C(C(=O)OCc2ccccc2)C(c2ccccc2)NC(=O)N1CCCCCC(=O)O (stereo not drawn) | - | - | - | - | - | -
S=c1[nH]nc(-c2ccccn2)n1/N=C/c1cccc(Cl)c1 | - | 20µM | 28µM | ? | - | ?
O=C1C(NS(=O)(=O)c2cccs2)=C(N2CCN(c3cccc(Cl)c3)CC2)C(=O)c2ccccc21 | - | 7.1µM | 8.9µM | ? | ? | ?
CCS(=O)(=O)c1ccc(O)c(Nc2cc(C)nc(SC)n2)c1 | - | - | - | . | - | .
O=S(=O)(NC1CCCC(NS(=O)(=O)c2c(F)cccc2F)C1)c1ccc2c(c1)OCCO2 (stereo not drawn) | . | - | . | . | . | .
SMILES | TDP1 inh | JMJD2A Tudor inh | BAZ2B block | Six1-Eya2 blk | HP1b binding inh | CtBP-E1A blk
COC(=O)CCC(=O)OC1(C)C(=O)C=C2C=C(c3ccsc3)OC=C2C1=O (stereo not drawn) | - | 50.1µM | . | - | ? | -
O=C(CCN1CCCCCC1)Nc1ccccc1F | . | - | . | - | - | -
CCOc1ccc(Nc2cc(=O)oc3ccccc23)cc1 | - | - | 71µM | - | - | -
CC(NCc1ccc([N+](=O)[O-])cc1)C1COc2ccccc2O1 (stereo not drawn) | . | 7.94µM | 50.1µM | - | ? | -
COc1ccc(Br)cc1CN1CCN(C(=O)c2ccc(OC)c(OC)c2)CC1 | - | 14µM | 50µM | - | ? | -
CC(C)Oc1ccc(C(=O)N(Cc2ccc(N(C)C)cc2)Cc2ccco2)cc1 | - | 25µM | 13µM | . | ? | .
Cc1cc(NC(=O)CSc2nnc(-c3ccco3)o2)no1 | - | - | ? | -74 | - | -90
O=C(N/N=C/c1ccsc1)c1cc2ccccc2o1 | 79.4µM | - | - | - | - | .
CCOc1ccc(OCC)c(NC(=O)C2CCN(S(=O)(=O)c3cn(C)cn3)CC2)c1 | - | - | - | . | - | .
O=C(N/N=C/c1sc(=O)n(Cc2ccc(Br)cc2)c1Cl)c1ccco1 | 39.8µM | ? | 89.1µM | - | - | -
OC(CCCC(O)c1ccccc1)c1ccccc1 (stereo not drawn) | . | - | . | - | - | -
COc1cccc(/C=N/N2CCN(Cc3ccccc3)CC2)c1O | - | ? | ? | - | - | -
COc1ccc(Cl)c2c1[nH]c1nc(SCc3ccccn3)nnc12 | - | - | - | -66.9 | - | ?
COc1ccc(O)c(/C=N/NC(=O)c2cccc(N3CCCC3=O)c2)c1 | - | - | - | ? | - | ?
CCOC(=O)c1[nH]c2ccccc2c1NC(=O)c1ccccc1OC | - | - | 79.4µM | . | - | .
